Hits are enriched below; roughly 1.6% of the tested compounds scored in any of these assays.
KCNQ2 block – KCNQ2 (rat) channel inhibition. O88943. CHO-K1 KCNQ2, FluxOR thallium flux, 20 min; hits give low values. B-score at 10 µM. 310,000 tested, 1.1% active;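 active means fluorescence ratio B-score at most minus 3 library SDs, with starting brightness B-score within 2 library SDs, cut at about -5.5 in these data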
KCNQ2 enhance – potentiators of rat KCNQ2 potassium channel. O88943. CHO-K1 KCNQ2, FluxOR thallium flux fluorescence; hits give high values. B-score at 10 µM. 310,000 tested, 0.54% active. AID 2239;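 active means fluorescence ratio B-score at least 3 SD of library B-scores, with initial fluorescence B-score within 3 of them, cut at about 5.3 in these data; same plate scores as AID 2156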;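 further: B-score of peak minus minimum over baseline fluorescence ratio after K+ and Tl+ stimulus; positive B-score means potentiation of KCNQ2 with more thallium influx and brighter signal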
Kir21 conf inh – confirmation of mouse Kir2.1 potassium channel inhibitors; shares compounds with KCNQ2 enhance; Kir2.1-expressing cells, FluxOR thallium flux fluorescence; hits give low values; Tl flux remaining, % of negative control (hits give low values), % at 10 µM; 2,300 tested, 41% active;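 active means Primary-screen hit whose thallium flux fell at least 3 control SD below untreated wells in both duplicates, with normal baseline fluorescence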;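 further: 0% = blank wells without stimulus and 100% = stimulated no-compound controls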
Target sequence (P35561 whole entry, looked up): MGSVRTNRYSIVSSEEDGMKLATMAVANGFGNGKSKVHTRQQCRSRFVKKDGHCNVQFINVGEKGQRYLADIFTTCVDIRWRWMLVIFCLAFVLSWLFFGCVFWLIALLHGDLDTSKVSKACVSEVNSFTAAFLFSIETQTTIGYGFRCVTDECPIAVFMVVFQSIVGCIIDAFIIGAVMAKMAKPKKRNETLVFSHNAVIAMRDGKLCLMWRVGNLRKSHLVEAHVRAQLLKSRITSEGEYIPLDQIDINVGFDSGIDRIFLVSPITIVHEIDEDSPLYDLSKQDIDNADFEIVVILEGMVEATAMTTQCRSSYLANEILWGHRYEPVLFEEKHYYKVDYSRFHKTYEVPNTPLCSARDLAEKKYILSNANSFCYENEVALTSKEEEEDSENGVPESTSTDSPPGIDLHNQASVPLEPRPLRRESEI
HEK293 Tl flux – parental HEK293 activity in Kir2.1 inhibitor counter-screen | AID 2105 | shares compounds with KCNQ2 enhance | 2,300 tested, 19% active | parental HEK293 cells, FluxOR thallium flux fluorescence; 0% = unstimulated blank wells | FluxOR signal as % of negative control (100 = no effect), % at 10 µM;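 active means dye signal at least 3 control SD above or below untreated wells in both duplicates, raw fluorescence within 3, either direction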;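 further: percent is based on the flux ratio of peak minus minimum fluorescence over baseline F0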
CHO-K1 Tl ctr – alters thallium flux in parental CHO-K1 cells, KCNQ2 counter-screen. shares compounds with KCNQ2 enhance. FluxOR thallium flux fluorescence; zero = vehicle mean+3SD, 100% = vehicle-minus-blank window. activity increase over 3SD of controls, % at 10 µM. 1,200 tested, 43% active. AID 2282;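 active means signal rise of at least 3 SD above the untreated control mean, in both duplicate wells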;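 further: counter screen of KCNQ2 potentiator hits so any rise reflects channel-independent effects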
KCNQ1 pot spec – tests whether KCNQ2 potentiators also act on human KCNQ1. 1,200 tested, 28% active. shares compounds with KCNQ2 enhance. CHO KCNQ1 stable, FluxOR thallium flux fluorescence; beyond 3SD, as % of vehicle-control signal. activation over 3SD threshold, % at 10 µM. AID 2283;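 active means fluorescence ratio rise of at least 3 SD of vehicle wells above their mean, in both replicate wells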;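 further: 0% = vehicle mean plus 3 SD and 100% = vehicle minus unstimulated blank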
KCNQ2 pot confirm – rat KCNQ2 channel potentiator confirmation; potentiation, less the hit threshold, % at 10 µM; 1,200 tested, 68% active; CHO-KCNQ2 cells, FluxOR thallium flux fluorescence; shares compounds with KCNQ2 enhance;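 active means fluorescence ratio rising 3 SD or more over the vehicle control mean in both replicates, plus primary screen hit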;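 further: peak minus minimum thallium fluorescence divided by baseline after K/Tl stimulus; 0% = vehicle mean plus 3 SD and 100% = vehicle minus unstimulated blank difference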
Kir21 spec – mouse Kir2.1 off-target activity of KCNQ2 potentiators; 1,200 tested, 2% active; HEK293 Kir2.1, FluxOR thallium flux fluorescence; shares compounds with KCNQ2 enhance; activity over 3SD threshold, % at 10 µM;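 active means fluorescence ratio rise of at least 3 SD above the vehicle-control mean, seen in both replicates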;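 further: 0% = vehicle mean plus 3 SD and 100% = vehicle minus no-stimulus blank window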
KCNQ2 W236L pot – KCNQ2 potentiators acting on retigabine-insensitive rat KCNQ2 W236L mutant. shares compounds with KCNQ2 enhance. CHO KCNQ2-W236L, automated patch clamp current. current increase over 3SD of negative controls (%), hits give high values, % at 25 µM. 940 tested, 10% active;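 active means current increase at least 3 SD of the untreated controls above them in both duplicate recordings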
* marks the source's active call; other numbers are inactive results; i = inactive; nt = no result given.

SMILES | KCNQ2 block | KCNQ2 enhance | Kir21 conf inh | HEK293 Tl flux | others
O=C(NNc1ncc(C(F)(F)F)cc1Cl)c1ccc(Cl)c(Cl)c1 | i | 12* | i | i | CHO-K1 Tl ctr=-12;KCNQ1 pot spec=-19;KCNQ2 pot confirm=1.2*;Kir21 spec=-30;KCNQ2 W236L pot=6.1%*
COc1ccccc1N=C1NC(=O)/C(=C/c2ccc(N(C)C)cc2)S1 | i | nt | nt | nt
Clc1ccc(-c2cc(C3CCNCC3)[nH]n2)cc1 | i | nt | 38%* | i
Cc1cccc(Nc2nc(N)nc(CN3CCN(C)CC3)n2)c1 | i | 0.06 | nt | nt
O=C1CC(O)(C(F)(F)F)Oc2c1ccc1ccccc21 (stereo unspecified) | i | 5.7* | i | 248%* | CHO-K1 Tl ctr=-10;KCNQ1 pot spec=7.6*;KCNQ2 pot confirm=44*;Kir21 spec=-34;KCNQ2 W236L pot=i
COc1ccc(N2CCN(C(CNC(=O)COc3ccccc3)c3ccco3)CC2)cc1 (stereo unspecified) | i | nt | nt | nt
CC(=O)N1CCN(c2cc(N3CCCC3)c(F)cc2[N+](=O)[O-])CC1 | i | nt | nt | nt
CC1CC(C)CN(S(=O)(=O)CCNC(=O)c2ccccc2)C1 (stereo unspecified) | i | 0.19 | nt | nt
COc1cc(C(=O)NCCOc2cc(C)cc(C)c2)cc(OC)c1OC | i | nt | nt | nt
CCn1c(SCCOc2ccc(Cl)cc2)nnc1-c1cccs1 | i | nt | 69%* | i
O=C(N/N=C/c1ccccn1)c1cc(-c2ccccc2)nc2ccccc12 | i | 11* | i | i | CHO-K1 Tl ctr=222*;KCNQ1 pot spec=81*;KCNQ2 pot confirm=13*;Kir21 spec=-27;KCNQ2 W236L pot=i
COc1ccc(C(C)=O)cc1CSc1nnnn1-c1ccc(O)cc1 | i | nt | nt | nt
Nc1c(C(=O)Nc2cccc(F)c2)nnn1-c1ccc2c(c1)OCCO2 | i | 0.01 | nt | nt
CC(=O)C1=C(c2ccccc2)NC(=O)NC1c1ccccc1 (stereo unspecified) | i | 0.49 | nt | nt
COc1ccc(F)cc1S(=O)(=O)Nc1cc2c3c(c1)CCN3C(=O)CC2 | i | nt | nt | nt
FC(F)(F)c1cccc(CN2CCC(c3cc(-c4cccs4)n[nH]3)CC2)c1 | i | nt | nt | nt
O=C(c1ccco1)N(CCC(c1ccccc1)c1ccco1)Cc1ccco1 (stereo unspecified) | -6.8* | -6.8 | 72%* | i
CC(C)C(=O)Nc1cccc(C(=O)Nc2nnc(C(C)C)s2)c1 | i | 0.06 | nt | nt
CC(C)CCN(Cc1ccco1)S(=O)(=O)c1csc(C(N)=O)c1 | i | nt | 58%* | i
COc1cc(C(=O)NC(=S)Nc2ccccc2N2CCOCC2)cc(OC)c1OC | i | nt | nt | nt
CC1CCN(C(=S)NC(=O)c2ccc(C(C)(C)C)cc2)CC1 | i | 7.1* | nt | nt | CHO-K1 Tl ctr=-11;KCNQ1 pot spec=-14;KCNQ2 pot confirm=5.8*;Kir21 spec=-37;KCNQ2 W236L pot=i
COC(=O)Cc1ccc(NC(=S)NCCC(C)C)cc1 | i | nt | nt | nt
O=C(NCc1ccco1)c1nc2nc(-c3cccs3)cc(C(F)(F)F)n2n1 | i | 0.75 | nt | nt
COCC(=O)O[C@]1(CCN(C)CCCc2nc3ccccc3[nH]2)CCc2cc(F)ccc2[C@@H]1C(C)C | i | nt | 31%* | i
Cc1ccc(S(=O)(=O)N(Cc2cccc(F)c2)C(=O)N2CCN(C)CC2)cc1 | i | 0.87 | nt | nt
O=C(NC1CCCc2ccccc21)c1ccccc1OC(F)F (stereo unspecified) | i | nt | nt | nt
C=C(C)Cn1c(CN(C)Cc2ccccc2)nc2c1c(=O)n(C)c(=O)n2C | i | 2.4 | nt | nt
CCOC(=O)N1CCC(NC(=O)CSCc2cnn(-c3ccccc3)c2-n2cccc2)CC1 | i | 0.04 | nt | nt
Cc1ccccc1NC(=O)c1ccc(C)c(S(=O)(=O)Nc2cccnc2)c1 | i | nt | nt | nt

Screening results deposited in PubChem BioAssay by Johns Hopkins Ion Channel Center.
